# The supplement of paper PMC8728848
# Many of the other results were omitted from the sample, so the strongest signals are more common in it than they were.
# B1: LecB PA7 (Pseudomonas aeruginosa) (protein)
# chain: MATQGVFTLPANTRFGVTAFANSSATQTVKVLVNNETAATFTGQSTNNAVIGSQVLNSGGGGKVQIQVSVNGRSSDLVSAQVILANELNVALVGSEDSTDNDYNDAVVVINWPLG
# Assays:
# Assay in all cases: glycan array binding signal (z-score within array); higher = stronger binding
# Conditions in all cases: glycan notation: IUPAC condensed, linker removed
# Gal6S(b1-4)GlcNAc = molecular target: Gal6S(b1-4)GlcNAc
# Outline: (§1)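 Columns mapping to the same glycan were averaged after glycan names were converted to IUPAC-condensed notation. The data come from 3228 arrays in the Consortium for Functional Glycomics database, limited to those with an available protein sequence. Binding is reported as a within-array Z-score averaged across arrays of one protein sequence and across linkers.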
# GalNAc(b1-3)Gal = molecular target: GalNAc(b1-3)Gal
# Outline: as §1
# GalNAc3S(b1-4)GlcNAc3S = molecular target: GalNAc3S(b1-4)GlcNAc3S
# Outline: as §1
# [1] = molecular target: GlcNAc(a1-4)Gal(b1-4)GlcNAc(b1-3)Gal(b1-4)Glc
# Outline: as §1
# [2] = molecular target: GlcNAc(b1-3)Gal(b1-4)GlcNAc(b1-3)Gal(b1-4)GlcNAc
# Outline: as §1
# [3] = molecular target: GlcNAc(b1-3)Gal(b1-4)GlcNAc(b1-3)Gal(b1-4)GlcNAc(b1-3)Gal(b1-4)GlcNAc(b1-2)Man(a1-3)[GlcNAc(b1-3)Gal(b1-4)GlcNAc(b1-3)Gal(b1-4)GlcNAc(b1-3)Gal(b1-4)GlcNAc(b1-2)Man(a1-6)]Man(b1-4)GlcNAc(b1-4)GlcNAc
# Outline: as §1
# [4] = molecular target: GlcNAc(b1-3)Gal(b1-4)GlcNAc(b1-3)Gal(b1-4)GlcNAc(b1-3)Gal(b1-4)GlcNAc(b1-3)Gal(b1-4)GlcNAc(b1-2)Man(a1-3)[GlcNAc(b1-3)Gal(b1-4)GlcNAc(b1-3)Gal(b1-4)GlcNAc(b1-3)Gal(b1-4)GlcNAc(b1-3)Gal(b1-4)GlcNAc(b1-2)Man(a1-6)]Man(b1-4)GlcNAc(b1-4)[Fuc(a1-6)]GlcNAc
# Outline: as §1
# [5] = molecular target: GlcNAc(b1-3)[GlcNAc(b1-6)]Gal(b1-4)GlcNAc
# Outline: as §1
# GlcNAc(b1-4)GlcNAc = molecular target: GlcNAc(b1-4)GlcNAc
# Outline: as §1
# [6] = molecular target: GlcNAc(b1-4)GlcNAc(b1-4)GlcNAc
# Outline: as §1
# GlcNAc(b1-6)GalNAc = molecular target: GlcNAc(b1-6)GalNAc
# Outline: as §1
# Kdn(a2-3)Gal(b1-3)GlcNAc = molecular target: Kdn(a2-3)Gal(b1-3)GlcNAc
# Outline: as §1
# [7] = molecular target: Man(a1-2)Man(a1-3)[Man(a1-2)Man(a1-6)]Man(a1-6)[Man(a1-2)Man(a1-2)Man(a1-3)]Man
# Outline: as §1
# [8] = molecular target: Man(a1-3)[Man(a1-6)]Man(a1-6)[Man(a1-2)Man(a1-3)]Man(b1-4)GlcNAc(b1-4)GlcNAc
# Outline: as §1
# [9] = molecular target: Neu5Ac(a2-3)Gal(b1-3)[Fuc(a1-4)]GlcNAc
# Outline: as §1
# [10] = molecular target: Neu5Ac(a2-3)Gal(b1-4)GlcNAc(b1-3)Gal(b1-3)GlcNAc
# Outline: as §1
# [11] = molecular target: Neu5Ac(a2-3)Gal(b1-4)GlcNAc(b1-3)GalNAc
# Outline: as §1
# [12] = molecular target: Neu5Ac(a2-3)Gal(b1-4)GlcNAc(b1-6)[Gal(b1-3)]GalNAc
# Outline: as §1
# [13] = molecular target: Neu5Ac9Ac(a2-6)Gal(b1-4)GlcNAc
# Outline: as §1
# [14] = molecular target: Neu5Gc(a2-3)Gal(b1-3)[Fuc(a1-4)]GlcNAc
# Outline: as §1
# Neu5Gc(a2-6)GalNAc = molecular target: Neu5Gc(a2-6)GalNAc
# Outline: as §1
# [15] = molecular target: Neu5Gc(a2-8)Neu5Gc(a2-6)Gal(b1-4)GlcNAc
# Outline: as §1
binder,measurement,setting,value
B1,glycan array binding signal (z-score),Gal6S(b1-4)GlcNAc,-0.501
same,glycan array binding signal (z-score),GalNAc(b1-3)Gal,-0.493
same,glycan array binding signal (z-score),GalNAc3S(b1-4)GlcNAc3S,-0.517
same,glycan array binding signal (z-score),[1],-0.505
same,glycan array binding signal (z-score),[2],-0.503
same,glycan array binding signal (z-score),[3],-0.467
same,glycan array binding signal (z-score),[4],0.402
same,glycan array binding signal (z-score),[5],-0.516
same,glycan array binding signal (z-score),GlcNAc(b1-4)GlcNAc,-0.486
same,glycan array binding signal (z-score),[6],-0.497
same,glycan array binding signal (z-score),GlcNAc(b1-6)GalNAc,-0.504
same,glycan array binding signal (z-score),Kdn(a2-3)Gal(b1-3)GlcNAc,-0.511
same,glycan array binding signal (z-score),[7],3.2
same,glycan array binding signal (z-score),[8],2.3
same,glycan array binding signal (z-score),[9],3.31
same,glycan array binding signal (z-score),[10],-0.505
same,glycan array binding signal (z-score),[11],-0.466
same,glycan array binding signal (z-score),[12],-0.087
same,glycan array binding signal (z-score),[13],-0.502
same,glycan array binding signal (z-score),[14],2.03
same,glycan array binding signal (z-score),Neu5Gc(a2-6)GalNAc,-0.508
same,glycan array binding signal (z-score),[15],-0.507
